Inconclusive results are not listed. The source made the active and inactive calls. Unless noted, calls come from the whole dose curve; as a rule, active = well fitted curve in the direction sought with a large enough effect in the repeat runs; inconclusive = weak or mixed curves; inactive = no such curve, though single readings can be large; an effect the other way counts as inactive or inconclusive.
Columns and labels:
[1] = target: Retinoic acid receptor RXR-alpha (Homo sapiens) (UniProt P19793); test: qHTS assay to identify small molecule agonists of the RXR signaling pathway (AID 1159527; calls by dose curve; note: nearly all actives have a fitted effect of over 35% in size; note: potency is the fitted concentration of half-maximal effect)
Sequence of Retinoic acid receptor RXR-alpha (Homo sapiens) (P19793 whole entry, looked up): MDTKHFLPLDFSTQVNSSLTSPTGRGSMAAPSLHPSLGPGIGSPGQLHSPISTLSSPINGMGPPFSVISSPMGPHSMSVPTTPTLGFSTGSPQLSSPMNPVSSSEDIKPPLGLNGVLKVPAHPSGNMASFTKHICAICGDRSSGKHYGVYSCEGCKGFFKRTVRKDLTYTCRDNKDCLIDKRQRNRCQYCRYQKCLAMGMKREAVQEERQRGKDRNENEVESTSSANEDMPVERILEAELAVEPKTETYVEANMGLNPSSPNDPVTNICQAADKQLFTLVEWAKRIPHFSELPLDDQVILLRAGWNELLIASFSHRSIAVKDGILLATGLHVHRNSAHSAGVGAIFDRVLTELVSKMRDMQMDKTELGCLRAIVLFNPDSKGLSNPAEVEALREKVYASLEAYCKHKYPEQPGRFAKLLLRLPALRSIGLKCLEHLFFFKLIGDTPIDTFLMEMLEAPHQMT
In short: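 Reporter activation is measured as beta-lactamase activity via FRET substrate cleavage (emission 460/530 nm) in HEK 293T cells expressing an RXR-alpha-driven bla construct, following 16 hr compound exposure at 37 C.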

[2] = qHTS assay to identify small molecule agonists of the RXR signaling pathway - cell viability counter screen (AID 1159529); note: series mostly up to about 77 µM; nearly all actives have a fitted effect of over 50% in size
In short: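 Tox21 10K compounds were tested for cytotoxicity against GeneBLAzer RXR-alpha HEK 293T cells grown in 2% charcoal-stripped FBS. Exposure lasted 16 hr at 37 C, 5% CO2; viability read by CellTiter-Glo luminescence.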

[3] = qHTS assay to identify small molecule antagonists of the retinoid acid receptor (RAR) signaling pathway - cell viability counter screen (AID 1159551); note: nearly all actives have a fitted effect of over 35% in size
In short: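 Viability of C3RL4 cells is quantified from ATP by luminescence after 6 h treatment at 37 C with compounds and 1 uM retinol.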

[4] = qHTS assay to identify small molecule antagonists of the estrogen related receptor (ERR) signaling pathway from Tox21 library - cell viability counter screen (AID 1224834); note: nearly all actives have a fitted effect of over 30% in size
In short: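 In this quantitative HTS format, ERR cells receive compounds in DMSO and are incubated for 17.5 h at 37 C. Live-cell protease activity is then detected with CellTiter-Fluor.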

[5] = target: Luciferin 4-monooxygenase (Photinus pyralis) (UniProt P08659); test: qHTS assay to identify small molecule inhibitors of firefly luciferase (AID 1224835); note: series mostly up to about 120 µM; nearly all actives have a fitted effect of over 25% in size
Sequence of Luciferin 4-monooxygenase (Photinus pyralis) (P08659 whole entry, looked up): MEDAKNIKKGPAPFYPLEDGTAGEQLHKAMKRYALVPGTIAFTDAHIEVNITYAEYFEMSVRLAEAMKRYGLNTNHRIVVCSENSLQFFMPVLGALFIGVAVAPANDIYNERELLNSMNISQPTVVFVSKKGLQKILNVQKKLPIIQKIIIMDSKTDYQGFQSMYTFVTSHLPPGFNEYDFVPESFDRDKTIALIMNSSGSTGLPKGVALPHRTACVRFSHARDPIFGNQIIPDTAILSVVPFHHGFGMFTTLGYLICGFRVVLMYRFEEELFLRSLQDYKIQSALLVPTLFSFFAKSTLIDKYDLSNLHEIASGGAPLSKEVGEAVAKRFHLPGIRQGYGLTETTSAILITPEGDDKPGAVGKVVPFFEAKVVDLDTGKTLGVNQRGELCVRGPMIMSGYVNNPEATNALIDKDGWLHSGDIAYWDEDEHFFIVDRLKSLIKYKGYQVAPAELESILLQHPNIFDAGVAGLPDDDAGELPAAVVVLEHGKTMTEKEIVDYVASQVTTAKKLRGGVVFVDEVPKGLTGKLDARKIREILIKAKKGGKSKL
In short: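 Biochemical qHTS: compounds run as interplate titrations against purified firefly enzyme, with D-luciferin and ATP each at its KM concentration. Light output recorded by CCD imaging.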

[6] = qHTS assay to identify small molecule agonists of the constitutive androstane receptor (CAR) signaling pathway - cell viability counter screen (AID 1224836); note: series mostly up to about 92 µM; nearly all actives have a fitted effect of over 45% in size
In short: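 Fluorescence from CellTiter-Fluor indicates live cells after 23 h exposure. The human hepatoma line expresses hCAR and a CYP2B6-2.2kb reporter. Incubation medium contains 0.75 uM PK11195 (final).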

[7] = qHTS assay to identify small molecule antagonists of the constitutive androstane receptor (CAR) signaling pathway - cell viability counter screen (AID 1224837); note: series mostly up to about 92 µM; nearly all actives have a fitted effect of over 45% in size
In short: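 In quantitative HTS format, compounds at 15 concentrations were applied to HepG2 cells double-transfected with hCAR and CYP2B6-2.2kb under 50 nM CITCO stimulation; live-cell protease activity was read after 23 hr via CellTiter-Fluor.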

[8] = target: Nuclear receptor subfamily 1 group I member 3 (Homo sapiens) (UniProt Q14994); test: qHTS assay to identify small molecule antagonists of the constitutive androstane receptor (CAR) signaling pathway (AID 1224838); note: nearly all actives have a fitted effect of over 40% in size
Sequence of Nuclear receptor subfamily 1 group I member 3 (Homo sapiens) (Q14994 whole entry, looked up): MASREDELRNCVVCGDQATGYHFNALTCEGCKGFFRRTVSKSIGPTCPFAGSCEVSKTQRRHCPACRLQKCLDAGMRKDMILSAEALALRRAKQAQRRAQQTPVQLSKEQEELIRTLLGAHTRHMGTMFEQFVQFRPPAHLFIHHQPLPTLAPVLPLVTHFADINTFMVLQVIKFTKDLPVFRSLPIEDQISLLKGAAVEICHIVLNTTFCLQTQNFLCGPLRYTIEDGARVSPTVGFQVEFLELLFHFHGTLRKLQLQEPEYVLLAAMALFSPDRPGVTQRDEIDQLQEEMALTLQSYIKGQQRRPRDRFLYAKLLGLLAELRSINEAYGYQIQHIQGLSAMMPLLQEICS
In short: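 CITCO-stimulated (50 nM final) HepG2 cells stably transfected with hCAR and CYP2B6-2.2kb luciferase were exposed to compounds at 15 concentrations for 24 h at 37 C/5% CO2. A luciferase reagent was added and luminescence recorded after 30 min.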

[9] = target: Nuclear receptor subfamily 1 group I member 3 (Homo sapiens) (UniProt Q14994); test: qHTS assay to identify small molecule agonists of the constitutive androstane receptor (CAR) signaling pathway (AID 1224839);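 note: HepG2 cells stably carrying human CAR and a CYP2B6 luciferase reporter; series mostly up to about 92 µM; nearly all actives have a fitted effect of over 15% in size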
In short: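 Stable hCAR/CYP2B6-2.2kb HepG2 line in DMEM with 10% FBS; compounds (15 concentrations) and 0.75 uM PK11195 final, 24 h at 37 C/5% CO2, then ONE-Glo luminescence after 30 min.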

[10] = qHTS assay to identify small molecule antagonists of the estrogen related receptor signaling pathway with the pleiotropic PPARgamma coactivator (PGC) from Tox21 10K library - cell viability counter screen (AID 1224840; active = well fitted cell-killing curve with a large enough effect in the repeat runs, not every such curve was filed as active; note: nearly all actives have a fitted effect of over 40% in size)
In short: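 Viability counter screen, PGC/ERR cells: 17.5 h compound exposure at 37 C, CellTiter-Fluor fluorescence endpoint.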

[11] = qHTS assay to identify small molecule antagonists of the estrogen related receptor signaling pathway with the pleiotropic PPARgamma coactivator (PGC) from Tox21 10K library (AID 1224841; call rule not given here; note: series mostly up to about 92 µM; actives are mostly falling curves and most rising ones were filed inactive; nearly all actives have a fitted effect of over 50% in size)
In short: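 In the PGC/ERR line, DMSO solutions of test chemicals are pin-delivered to 2,000 cells/well six hours after dispensing. Following eighteen hours' incubation, One-Glo reagent is added and luminescence recorded.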

[12] = target: Thyrotropin receptor (Homo sapiens) (UniProt P16473); test: qHTS assay to identify small molecule agonists of the thyroid stimulating hormone receptor (TSHR) signaling pathway (AID 1224843; calls by dose curve; note: nearly all actives have a fitted effect of over 45% in size; note: potency is the fitted concentration of half-maximal effect)
Sequence of Thyrotropin receptor (Homo sapiens) (P16473 whole entry, looked up): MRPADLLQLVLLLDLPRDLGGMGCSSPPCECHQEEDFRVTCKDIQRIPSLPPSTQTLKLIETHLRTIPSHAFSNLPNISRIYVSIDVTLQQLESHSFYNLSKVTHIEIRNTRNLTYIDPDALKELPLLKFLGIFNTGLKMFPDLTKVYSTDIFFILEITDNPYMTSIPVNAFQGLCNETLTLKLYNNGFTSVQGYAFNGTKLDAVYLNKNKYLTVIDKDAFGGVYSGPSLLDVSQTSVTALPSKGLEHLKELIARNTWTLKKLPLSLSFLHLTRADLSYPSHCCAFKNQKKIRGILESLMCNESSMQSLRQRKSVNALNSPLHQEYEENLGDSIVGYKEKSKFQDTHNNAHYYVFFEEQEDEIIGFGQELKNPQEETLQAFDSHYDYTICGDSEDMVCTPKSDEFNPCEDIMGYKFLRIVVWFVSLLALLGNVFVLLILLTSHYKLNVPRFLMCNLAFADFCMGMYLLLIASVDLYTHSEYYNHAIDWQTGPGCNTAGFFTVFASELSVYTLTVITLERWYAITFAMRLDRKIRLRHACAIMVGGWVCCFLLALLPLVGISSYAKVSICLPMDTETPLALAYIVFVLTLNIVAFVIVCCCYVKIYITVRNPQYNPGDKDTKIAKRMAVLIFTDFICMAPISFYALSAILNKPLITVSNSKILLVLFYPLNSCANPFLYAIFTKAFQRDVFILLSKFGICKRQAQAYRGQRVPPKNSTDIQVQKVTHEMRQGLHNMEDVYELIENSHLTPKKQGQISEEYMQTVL
In short: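 Agonist-mode screen: TSHR HEK293 cells received test chemicals for half an hour at room temperature, then HTRF cAMP detection reagents for one hour prior to fluorescence measurement. Each chemical ran as a 15-concentration series, triplicated.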

[13] = qHTS assay to identify small molecule agonists of the retinoic acid receptor (RAR) signaling pathway (AID 1159553)
In short: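 Compounds dissolved in DMSO were pinned onto C3RL4 cells seeded the previous day, and plates were held 6 hr at 37 C. RARE-driven luciferase output was then read by luminescence.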

[14] = qHTS assay to identify small molecule agonists of the estrogen related receptor signaling pathway with the pleiotropic PPARgamma coactivator (PGC) from Tox21 10K library (AID 1224842); note: nearly all actives have a fitted effect of over 15% in size
In short: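 PGC/ERR reporter cell line, 2,000 cells per well, incubated 6 h at 37 C before 23 nL compound in DMSO was added. After 18 h at 37 C, One-Glo luminescence read following 30 min at room temperature.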

[15] = qHTS assay to identify small molecule antagonists of the estrogen related receptor (ERR) signaling pathway - cell viability counter screen (AID 1224818); note: series mostly up to about 46 µM
In short: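 Cytotoxicity check run alongside the ERR antagonist screen: cells exposed to test compounds 17.5 h at 37 C, viability taken as CellTiter-Fluor fluorescence intensity.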

[16] = qHTS assay to identify small molecule antagonists of the estrogen related receptor signaling pathway with the pleiotropic PPARgamma coactivator (PGC) cell viability counter screen (AID 1224822; note: series mostly up to about 46 µM)
In short: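 Viable cell signal (CellTiter-Fluor, 30 min, 37 C/5% CO2) was measured in PGC/ERR cells after a 17.5 h compound incubation.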

[17] = qHTS assay to identify small molecule antagonists of the retinoic acid receptor (RAR) signaling pathway (AID 1159552; note: potency is the fitted concentration of half-maximal effect; nearly all actives have a fitted effect of over 50% in size)
In short: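 Overnight-plated C3RL4 reporter cells get compound, then retinol to 1 uM final; plates sit 6 hr at 37 C, 5% CO2. A luciferase reagent is added and light output recorded after 30 min at room temperature.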

Measured: Potency

N#Cc1c(Cl)cccc1Cl
not listed: [12] | [13] | [14] | [15] | [16] | [17]
inactive: all other assays above

O=C1CN=C(c2ccccc2)c2cc([N+](=O)[O-])ccc2N1
not listed: [8] | [9] | [13] | [14] | [15] | [16] | [17]
inactive: all other assays above

O=C(CCN1CC1)OCC(CO)(COC(=O)CCN1CC1)COC(=O)CCN1CC1
not listed: [11] | [12] | [13] | [14] | [15] | [16] | [17]
inactive: all other assays above

Cc1ncc2n1-c1ccc(Cl)cc1C(c1ccccc1F)=NC2
inactive: [1] | [2] | [3] | [4] | [5] | [6] | [7] | [9] | [11]

OC(c1ccccc1)(c1ccccc1)C1CCNCC1
inactive: [1] | [2] | [3] | [13] | [4] | [5] | [6] | [7] | [10]

CC(C)CC(N(C)C)C1(c2ccc(Cl)cc2)CCC1 (configuration not stated)
inactive: [1] | [2] | [3] | [4] | [5] | [6] | [7] | [11] | [12]

CC(=O)C(Cl)Cl
not listed: [10] | [13] | [15] | [16] | [17]
inactive: all other assays above

CNC(=O)O/N=C(\C)SC
inactive: [1] | [2] | [3] | [4] | [5] | [6] | [7] | [10] | [12]

CCSC(=O)N(CC)C1CCCCC1
inactive: [1] | [2] | [3] | [4] | [5] | [6] | [7] | [10] | [12]

COP(N)(=S)Oc1ccccc1C(=O)OC(C)C (configuration not stated)
not listed: [9] | [11] | [13] | [14] | [15] | [16] | [17]
inactive: all other assays above

COc1cc(OC)nc(Sc2cccc(Cl)c2C(=O)O)n1
not listed: [8] | [12] | [13] | [15] | [16] | [17]
inactive: all other assays above

CCC1(c2ccccc2)C(=O)N=C(O)NC1=O (configuration not stated)
inactive: [2] | [3] | [4] | [5] | [6] | [7] | [8] | [9] | [12]
active: [1] 12 µM

CCC(=O)C(CCN(C)C)(c1ccccc1)c1ccccc1
not listed: [8] | [11] | [12] | [14] | [15] | [16] | [17]
inactive: all other assays above

CCC1(c2ccccc2)C(=O)NC(=O)NC1=O
not listed: [11] | [12] | [13] | [14] | [15] | [16] | [17]
inactive: all other assays above

O=NN1CCN(N=O)CC1
not listed: [9] | [12] | [13] | [14] | [15] | [16] | [17]
inactive: all other assays above

CC(CCc1ccccc1)NC(C)C(O)c1ccc(O)cc1 (configuration not stated)
not listed: [8] | [9] | [11] | [13] | [14] | [17]
inactive: all other assays above

O=C1OC(CCN2CCCCC2)OC1(c1ccccc1)c1ccccc1 (configuration not stated)
active: [17] 26.6 µM
inactive: [1] | [2] | [3] | [5] | [6] | [7] | [8] | [10] | [12]

CCC(Cl)[N+](=O)[O-] (configuration not stated)
not listed: [13] | [15] | [16] | [17]
inactive: all other assays above

CNCC(=O)c1ccc(O)c(O)c1
active: [12] 2.37 µM
not listed: [11] | [13] | [14] | [15] | [16] | [17]
inactive: all other assays above

CCOC(=O)/C=C(C)/C=C/C[C@@H](C)CCCC(C)C
not listed: [4] | [11] | [12] | [14] | [15] | [16] | [17]
inactive: all other assays above

O=P(O)(Oc1ccccc1)Oc1ccccc1
inactive: [1] | [2] | [3] | [4] | [5] | [6] | [7] | [10] | [12]

CCC(=O)c1ccccc1
not listed: [9] | [11] | [13] | [14] | [15] | [16] | [17]
inactive: all other assays above

COc1cc(OC)nc(NC(=O)NS(=O)(=O)c2ncccc2C(=O)N(C)C)n1
inactive: [1] | [2] | [3] | [4] | [5] | [6] | [7] | [10]

CC(N)=S
not listed: [8] | [11] | [13] | [14] | [15] | [16] | [17]
inactive: all other assays above

COc1ccc(C(=O)N2CCCC2=O)cc1
not listed: [7] | [8] | [11] | [13] | [14] | [17]
inactive: all other assays above

C[N+](=O)[O-]
not listed: [8] | [9] | [10] | [13] | [15] | [16] | [17]
inactive: all other assays above

— PubChem BioAssay (Tox21)
